Compounds without any hit were thinned out: in the full panel of roughly 83,000, 20% have a hit.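 Negative percent growth values reflect cell death: -40 means 40% of the cells present at the start died, and -100 means all died.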 A number with no mark means an inactive call. Calls of active or inactive are those of the source. The calls were made as follows: active = growth percent below 10; inactive = the rest.
Assays:
Test in all cases: NCI-60 one-dose screen, 48 h (100 = growth as untreated, 0 = no growth, -100 = all killed)
Settings in all cases: 10 µM unless noted
HCT-15 colon = test system: HCT-15 colon
HT29 colon = test system: HT29 colon
SNB-75 CNS = test system: SNB-75 CNS
SNB-19 CNS = test system: SNB-19 CNS
U251 CNS = test system: U251 CNS
PC-3 prostate = test system: PC-3 prostate
SK-MEL-5 melanoma = test system: SK-MEL-5 melanoma
UACC-62 melanoma = test system: UACC-62 melanoma
LOX IMVI melanoma = test system: LOX IMVI melanoma
SK-MEL-28 melanoma = test system: SK-MEL-28 melanoma
SK-MEL-2 melanoma = test system: SK-MEL-2 melanoma
EKVX NSCLC = test system: EKVX NSCLC
SN12C renal = test system: SN12C renal
UO-31 renal = test system: UO-31 renal
TK-10 renal = test system: TK-10 renal
ACHN renal = test system: ACHN renal
CAKI-1 renal = test system: CAKI-1 renal
A498 renal = test system: A498 renal
CCRF-CEM leukemia = test system: CCRF-CEM leukemia
MOLT-4 leukemia = test system: MOLT-4 leukemia

Structure (SMILES) | growth (HCT-15 colon) | growth (HT29 colon) | growth (SNB-75 CNS) | growth (SNB-19 CNS) | growth (U251 CNS) | growth (PC-3 prostate) | growth (SK-MEL-5 melanoma) | growth (UACC-62 melanoma) | growth (LOX IMVI melanoma) | growth (SK-MEL-28 melanoma) | growth (SK-MEL-2 melanoma) | growth (EKVX NSCLC) | growth (SN12C renal) | growth (UO-31 renal) | growth (TK-10 renal) | growth (ACHN renal) | growth (CAKI-1 renal) | growth (A498 renal) | growth (CCRF-CEM leukemia) | growth (MOLT-4 leukemia)
COc1ccc(NC(=O)Cn2c(/C=C/c3cccc(OC)c3)nc3ccccc3c2=O)cc1 | 70.9% | 51.8% | -34.5% (active) | 56.4% | -26.5% (active) | 73.9% | 92.7% | 57.8% | 22.4% | 89.3% | 87.9% | 79.6% | -24% (active) | -74.3% (active) | -42.9% (active) | -61.4% (active) | 50.9% | -42.8% (active) | 89.4% | 97.4%
Fc1ccc(Nc2nnc(-c3c[nH]c4ccccc34)o2)cc1 | 66.7% | 102% | 88.9% | 85% | 84.8% | 70.8% | 91.4% | 77.8% | 72.2% | 106% | 96.7% | 56.5% | 56.2% | 44.4% | 123% | 77.5% | 67.8% | 133% | 16.3% | 29.6%
O=C1NC(=NC23CC4CC(CC(C4)C2)C3)N/C1=C\c1ccc2ncccc2c1 | -12% (active) | 1.49% (active) | -66.3% (active) | 5.85% (active) | -63.7% (active) | -48.1% (active) | -9.19% (active) | 23.6% | -76.9% (active) | -3.01% (active) | -5.99% (active) | 9.7% (active) | -2.27% (active) | 14.7% | -22.9% (active) | 4.48% (active) | -61.1% (active) | -31% (active) | -15% (active) | -13% (active)
COC(=O)c1cc(C(=O)C(Br)Br)n2c1ccc1c3ccccc3ccc12 | 34.2% | 63.1% | 66.4% | 58.6% | 44.3% | 56.3% | 61.7% | 51.8% | 41.4% | 105% | 104% | 43.3% | 53.3% | 37.8% | 65.3% | 36.2% | 58.3% | 121% | 35.6% | 22.9%
COc1cc(NC(=O)CSc2nnc(-c3ccc(-c4nc5ccc(Cl)cc5[nH]4)cc3)o2)cc(OC)c1OC | 25.6% | 51.3% | 36.8% | 49.3% | 32.8% | 52.3% | 5.22% (active) | 28.4% | 32.2% | 49.1% | 40.3% | 81.1% | 46.6% | 64% | 93.9% | 74.9% | 68.3% | 137% | 15% | 34.2%
CCOC(=O)c1ccc(NC(=S)NC(=O)c2ccc(NC(=O)C(C)C)cc2OC)cc1 | 23.6% | 68.2% | 51.1% | 57.7% | 63.4% | 18% | -69% (active) | 30.2% | 45.6% | 50.8% | 48.5% | 36.1% | 73.8% | 51.7% | 85.7% | 64.6% | 53.7% | 86.7% | 9.79% (active) | -60.3% (active)
CCCCCCCCCCCCCCCCCC(=O)Nc1ccc(OC)cc1 | 99.1% | 104% | 144% | 96.2% | 102% | 93.3% | 102% | 97.5% | 95.9% | 110% | 102% | 94.7% | 99.7% | 88.8% | 99.8% | 105% | 98% | 105% | 86.4% | 102%
COc1ccc(Nc2ncnc3sc4c(c23)CCN(Cc2ccccc2)C4)cc1 | 74.9% | 98.1% | 89.2% | 90.8% | 88.9% | 68.8% | 70.4% | 43.5% | 52.2% | 99.8% | 87.4% | 75.8% | 85.4% | 49% | 109% | 77% | 52% | 91.9% | 73.5% | 62.4%
COc1cncc(-c2ccc3ncnc(N4CCc5ccc(Cl)cc54)c3c2)c1 | 11.9% | 31.4% | 24.3% | 35.9% | 51% | 6.75% (active) | -16.7% (active) | 16.3% | 6.64% (active) | 48.6% | 30.6% | -29.3% (active) | 20.3% | 1.93% (active) | 8.96% (active) | 10.5% | 8.52% (active) | 33.2% | -1.98% (active) | 4.34% (active)
COc1ccc2c(c1)C(Sc1ccc(Cl)cc1)c1c(nc(N)c(C#N)c1N)O2 (stereo not given) | 58.9% | 75.2% | 36.9% | 65.1% | 51.9% | 20% | 36.5% | 64.3% | -2.6% (active) | 99.8% | 79.5% | 43.8% | 55.7% | 26.5% | 99.1% | 60.1% | 51.9% | 84.4% | -10.6% (active) | -1.37% (active)
c1ccc(CSc2nnc(-c3ccc4nc(-c5ccccc5)[nH]c4c3)o2)cc1 | 12.7% | 42.5% | -51.4% (active) | 16.3% | 4.61% (active) | 26.6% | 29.4% | 5.19% (active) | -43.6% (active) | -4.76% (active) | 57.5% | 57.3% | -48.3% (active) | 40.6% | -2.54% (active) | 1.16% (active) | -44.9% (active) | -8.46% (active) | 73.8% | 58.2%
Oc1ccc(Cl)c(Nc2nc(SCCN3CCOCC3)nc3c2cnn3CC(Cl)c2ccc(Br)cc2)c1 (stereo not given) | 8.41% (active) | 6.18% (active) | 11.5% | 37.8% | 23.9% | 14.5% | 16.6% | 39.9% | -59.3% (active) | 32% | 20.6% | 37% | 35% | 14% | 36.1% | 12.9% | 21.2% | 63.4% | 3.42% (active) | -24% (active)
c1n[nH]cc1-c1nc2ccc3[nH]ncc3c2c2c1CC1(CC2)COC1 | 70.5% | 52.1% | -5.96% (active) | 47.4% | 39.5% | 53% | 44.7% | 18.7% | 38.5% | 44.5% | 18.3% | 78.6% | 38.9% | 95.7% | 49.2% | 54.6% | 12.3% | 38.6% | 30.3% | 32.8%
C=CC(=O)Nc1ccc(C(=O)/C=C/c2ccc(N(C)C)cc2)c(O)c1 | -17.2% (active) | -37.7% (active) | 28.1% | 28.2% | -56.4% (active) | 34.4% | 2.1% (active) | -25.3% (active) | -60.3% (active) | -6.18% (active) | 3.4% (active) | 17.3% | 5.34% (active) | 1.04% (active) | 23.9% | -47.5% (active) | -18.1% (active) | 42.8% | 11.2% | 7.05% (active)
O=C1/C(=C/C=C/c2ccco2)SC(=S)N1CC(=S)C1C=CS(=O)(=O)C1 (stereo not given) | 75.6% | 109% | 93.5% | 95.2% | 88.7% | 96.7% | 86.8% | 74.4% | 66.7% | 93.9% | 88.1% | 94% | 81.2% | 84.1% | 126% | 100% | 107% | 141% | 45.9% | 68.8%
